By AC50 is commonly meant the midpoint of the concentration-response curve, whichever way the signal moves. By IC50 is commonly meant the concentration that inhibits the measured activity by half.

Test [1] in a line: growth inhibition of DIPG cells – cell-based, MIPE4.0 library, CellTiter-Glo luminescence, qHTS (AID 1347066; cut-off not given, nearly all actives have AC50 up to about 30 µM;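 further: cells exposed to compound for 48 hours before readout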). The settings on record: SU-DIPG-VI viability, CellTiter-Glo ATP luminescence. For orientation: ATP-based viability assays read luminescence as a measure of living cells.
Test [2] is described as follows: JHH-DIPG-1 glioma cell viability, MIPE5.0 library, CellTiter-Glo luminescence, qHTS (AID 1347067; cut-off not given, nearly all actives have AC50 up to about 26 µM;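 further: cells exposed to compound for 48 hours before readout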). Conditions: JHH-DIPG-1 glioma viability, CellTiter-Glo ATP luminescence.
Test [3] can be described thus: growth inhibition of DIPG cells – cell-based, MIPE5.0 library, qHTS (AID 1347068; cut-off not given, nearly all actives have IC50 up to about 30 µM;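 on IC50: cells exposed to compound for 48 hours before viability readout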). Conditions: SU-DIPG-XXV viability.
Test [4] is described as follows: viability loss with induced miR-34 in A549 – imaging, A549 dox-inducible miR-34, nuclei and caspase counts, primary screen (AID 1347080). The settings on record: A549 miR-34 inducible, Hoechst nuclei count, 48 h.
Test [5] can be described thus: MELAS cybrid and Rieske KO viability enhancers – cell-based, MELAS cybrids, Rieske KO mouse fibroblasts, CellTiter-Glo, primary screen (AID 1508586;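 active means mean z-score across replicates of 1.96 or higher in either the MELAS or the Rieske mutant cell line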;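 further: z relative to plate mean and SD of compound and empty wells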). The settings on record: low glucose.
Test [6] is described as follows: viability loss in pontine glioma line – cell-based, SU-DIPG-XXV, MIPE5.0, CellTiter-Glo, qHTS, dose response (AID 1347065; cut-off not given, nearly all actives have AC50 up to about 26 µM;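 further: cells exposed to compound for 48 hours before ATP readout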). The settings on record: CellTiter-Glo ATP luminescence.
Where [7] appears, read: stronger effect = lower value, cell number ratio, induced over uninduced.
Setting [8] is: measured here: relative caspase fold change +Dox/-Dox.
[9] abbreviates: measured here: total cells with miR-34 induction, stronger effect = lower value.
Where [10] appears, read: measured here: total cells without miR-34 induction.
Setting [11] is: MELAS cybrid survival, CellTiter-Glo 48 h, stronger effect = higher value.
The mark [12] stands for this setting: Rieske KO mouse fibroblast survival, CellTiter-Glo 72 h.

Several values for one entry are separate records, joined by “and”; a condition that tells them apart may be missing. Equal entries are not always repeated. Inconclusive results are not listed. Activity calls are given as the source filed them.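 How the source made its calls, unless noted: active means compounds whose cell count with miR-34 switched on is under 0.7 times the count with it off; inactive means the rest.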

For `CC(C)(C)NC(=O)[C@H]1CC[C@H]2[C@@H]3CC[C@H]4NC(=O)C=C[C@]4(C)[C@H]3CC[C@]12C`, the call in test [1], in test [2] and in test [3] was inactive. Also, the fold change in test [4] (setting [7]) is 0.927 (inactive) and 0.774 (inactive); in test [4] (setting [8]) it was 1.11 and 2.31. Besides, the cell count in test [4] (setting [9]) was 8640 and 8130; in test [4] (setting [10]) it was 9320 and 10500. Also, the z-score in test [5] (setting [11]) is 0.136 (inactive) and 0.187 (inactive); in test [5] (setting [12]), 0.621 and 0.926.

Consider `CC1(C)O[C@H]2CC(=O)OC[C@]23[C@H]2CC[C@@]4(C)[C@H](c5ccoc5)OC(=O)[C@H]5O[C@]54[C@]2(C)C(=O)C[C@@H]13`, for which the compound was called inactive in test [1].

`COc1ncnc(NS(=O)(=O)c2ccc(N)cc2)c1OC`: the compound was classed as inactive in test [1], in test [2] and in test [3]. Also, the fold change in test [4] (setting [7]) is 0.905 (inactive) and 0.917 (inactive) and 0.89 (inactive); in test [4] (setting [8]), 0.874 and 2.12 and 1.28. The cell count in test [4] (setting [9]) was 9490 and 11800 and 9350; in test [4] (setting [10]), 10500 and 12900. The z-score was 0.681 (inactive) and -0.67 (inactive) in test [5] (setting [11]); 0.678 and -1.38 in test [5] (setting [12]).

`CN(Cc1cc(Br)cc(Br)c1N)C1CCCCC1`: the AC50 in test [6] is 16.6 µM (active); in test [2] it was 26.3 µM (active). In addition, the compound was classed as inactive in test [3]. For the same compound, the fold change in test [4] (setting [7]) is 0.928 (inactive) and 0.903 (inactive) and 0.881 (inactive); in test [4] (setting [8]), 0.942 and 3.08 and 1.05. The cell count in test [4] (setting [9]) was 8160 and 11000 and 9390; in test [4] (setting [10]) it was 8790 and 12200 and 10700. Moreover, the z-score in test [5] (setting [11]) is -0.2 (inactive) and -0.238 (inactive) and -0.0697 (inactive); in test [5] (setting [12]) it was 0.932 and -0.166 and 0.184.

In the case of `Cc1ccc(S(=O)(=O)NC(=O)NN2CC3CCCC3C2)cc1` (stereo unspecified), the call in test [6], in test [2] and in test [3] was inactive. In addition, the fold change in test [4] (setting [7]) was 0.889 (inactive) and 0.88 (inactive); in test [4] (setting [8]), 1.81 and 0.848 and 0.946. Besides, the cell count is 8400 and 8080 and 10300 in test [4] (setting [9]); 9450 and 9180 and 11600 in test [4] (setting [10]). Moreover, the z-score is -0.361 (inactive) and -0.892 (inactive) and 0.121 (inactive) in test [5] (setting [11]); 0.53 and -0.111 and 0.139 in test [5] (setting [12]).

For the compound `CCC(=O)O[C@]1(C(=O)SCF)[C@H](C)C[C@H]2[C@@H]3C[C@H](F)C4=CC(=O)C=C[C@]4(C)[C@@]3(F)[C@@H](O)C[C@@]21C`, the compound was classed as inactive in test [1], in test [2] and in test [3]. Besides, the fold change is 0.882 (inactive) and 0.864 (inactive) in test [4] (setting [7]); 0.631 and 0.861 in test [4] (setting [8]). Besides, the cell count in test [4] (setting [9]) is 6550 and 5840; in test [4] (setting [10]), 7420 and 6760. Also, the z-score was 0.444 (inactive) in test [5] (setting [11]) and 0.72 in test [5] (setting [12]).

Consider `CC1=CC(=O)c2ccccc2C1=O`, for which the AC50 was 8.33 µM (active) in test [1] and 33.2 µM (active) in test [2]. Moreover, the compound was classed as inactive in test [3]. The fold change is 1.24 (inactive) and 1.04 (inactive) and 1.27 (inactive) in test [4] (setting [7]); 0.813 and 0.493 and 0.646 in test [4] (setting [8]). Also, the cell count in test [4] (setting [9]) is 1500 and 4940 and 494; in test [4] (setting [10]) it was 1210 and 4760 and 388. In addition, the values for the z-score in test [5] (setting [11]) and in test [5] (setting [12]) were -0.194 (inactive) and -1.25, respectively.

For the compound `C#CCN[C@@H]1CCc2ccccc21`, the compound was called inactive in test [1], in test [2] and in test [3]. Also, the results for the fold change in test [4] (setting [7]) and in test [4] (setting [8]) were 0.9 (inactive) and 0.614, respectively. Moreover, the results for the cell count in test [4] (setting [9]) and in test [4] (setting [10]) were 8560 and 9500, respectively. Further, the z-score in test [5] (setting [11]) was -0.17 (inactive); in test [5] (setting [12]), 0.336.

On to `CC(C)[C@H](N)C(=O)OCCOCn1cnc2c(=O)[nH]c(N)nc21`, for which the result in test [6], in test [2] and in test [3] was inactive. For the same compound, the fold change in test [4] (setting [7]) was 0.847 (inactive); in test [4] (setting [8]) it was 1.65. Also, the cell count in test [4] (setting [9]) came out at 9730; in test [4] (setting [10]) it was 11500. The z-score was 0.38 (inactive) and 0.156 (inactive) in test [5] (setting [11]); 0.16 and -0.416 in test [5] (setting [12]).

Turning to `O=c1[nH]c(=O)n([C@H]2C[C@H](O)[C@@H](CO)O2)cc1F`, the call in test [6] and in test [3] was inactive. Further, the fold change in test [4] (setting [7]) is 1.03 (inactive); in test [4] (setting [8]), 0.977. The values for the cell count in test [4] (setting [9]) and in test [4] (setting [10]) were 4160 and 4020, respectively. Further, the z-score is -1.41 (inactive) and 0.996 (inactive) in test [5] (setting [11]); 1.5 and -0.252 in test [5] (setting [12]).

For `CCCCOc1ccc(CC(=O)NO)cc1`, the compound was called inactive in test [6] and in test [3]. Further, the fold change is 0.904 (inactive) and 0.891 (inactive) in test [4] (setting [7]); 1.17 and 0.62 in test [4] (setting [8]). Also, the cell count is 7500 and 10000 in test [4] (setting [9]); 8290 and 11200 in test [4] (setting [10]). Also, the z-score in test [5] (setting [11]) was -0.309 (inactive) and 0.359 (inactive); in test [5] (setting [12]), 0.677 and -0.599.

As for `Cc1nnc(NS(=O)(=O)c2ccc(N)cc2)s1`, the call in test [6] and in test [2] was inactive. Besides, the fold change is 0.854 (inactive) and 0.859 (inactive) and 0.853 (inactive) in test [4] (setting [7]); 1.13 and 0.759 and 2.93 in test [4] (setting [8]). Besides, the cell count in test [4] (setting [9]) is 8770 and 7900 and 10600; in test [4] (setting [10]), 10300 and 9200 and 12500. Further, the z-score is -0.255 (inactive) and -1.45 (inactive) in test [5] (setting [11]); 0.469 and 0.621 in test [5] (setting [12]).

For `CCOC(=O)[C@H](CCc1ccccc1)N[C@@H](C)C(=O)N1[C@H](C(=O)O)C[C@@H]2CCC[C@@H]21`, the AC50 in test [1] was 16.6 µM (active). Further, the compound was called inactive in test [2] and in test [3]. Also, the fold change in test [4] (setting [7]) is 0.911 (inactive) and 0.827 (inactive) and 0.868 (inactive); in test [4] (setting [8]), 1.49 and 3.09 and 1.08. The cell count was 9860 and 10700 and 9970 in test [4] (setting [9]); 10800 and 13000 and 11500 in test [4] (setting [10]). Also, the z-score in test [5] (setting [11]) is -0.258 (inactive) and 0.537; in test [5] (setting [12]) it was -0.11 and 2.28.

With `CC(=O)N(O)CCCCCNC(=O)CCC(=O)N(O)CCCCCNC(=O)CCC(=O)N(O)CCCCCN`, the AC50 in test [6] was 13.2 µM (active). Besides, the compound was called inactive in test [3]. Further, the fold change in test [4] (setting [7]) is 0.985 (inactive) and 0.882 (inactive) and 0.874 (inactive); in test [4] (setting [8]), 1.2 and 0.413 and 4.36. Moreover, the cell count in test [4] (setting [9]) is 4610 and 9190 and 10300; in test [4] (setting [10]), 4680 and 10400 and 11800. The z-score in test [5] (setting [11]) was -0.752 (inactive) and -0.803 (inactive); in test [5] (setting [12]) it was -0.313 and -1.18.

As for `CO[C@@]12[C@H](COC(N)=O)C3=C(C(=O)C(C)=C(N)C3=O)N1C[C@@H]1N[C@@H]12`, the results for the AC50 in test [6] and in test [2] were 9.34 µM (active) and 3.32 µM (active), respectively. Moreover, the fold change in test [4] (setting [7]) was 1.21 (inactive) and 1.12 (inactive); in test [4] (setting [8]) it was 0.667 and 0.791. Also, the cell count was 1280 and 1220 in test [4] (setting [9]); 1060 and 1090 in test [4] (setting [10]). The z-score in test [5] (setting [11]) is -0.241 (inactive); in test [5] (setting [12]) it was -1.21.

With `C/C=C(/C(=C/C)c1ccc(O)cc1)c1ccc(O)cc1`, the compound was called inactive in test [1]. The AC50 in test [2] was 20.9 µM (active). Further, in test [3], the IC50 is 23.5 µM (active). Further, the fold change in test [4] (setting [7]) was 0.888 (inactive) and 0.901 (inactive); in test [4] (setting [8]) it was 1.32 and 1.91. For the same compound, the cell count in test [4] (setting [9]) is 7250 and 10300; in test [4] (setting [10]), 8160 and 11500. The z-score was -1.21 (inactive) in test [5] (setting [11]) and -1.14 in test [5] (setting [12]).

Source of the values: PubChem BioAssay.
